Assay outcomes as filed in PubChem BioAssay.
HT1080 IDH1KD tx: HT-1080 IDH1 knockdown cell toxicity (counter line); AID 686971; HT-1080 IDH1 knockdown viability, ATP luminescence, 48 h; Potency, µM (titrated, usually from 46.1 µM), for inactives: at the highest dose activity, negative = toxicity, actives largely listed as cytotoxic; 360,000 compounds, 2% hits;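 note: 0% = DMSO wells and -100% = cell-free medium wells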
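IDH1KD HT-1080 cells, 750/well, RPMI + 5% FBS; compound pinned after 2 h settling; 48 h, 37 °C; CellTiter-Glo luminescence; % activity normalised to DMSO and no-cell wells; curves fitted, classed by r2 and efficacy.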
TDP1 cell noCPT: qHTS for Inhibitors of human tyrosyl-DNA phosphodiesterase 1 (TDP1): qHTS in cells in absence of CPT; DT40 Tdp1-/- hTDP1 cells, no CPT, ATP luminescence, 48 h; Potency, µM (titrated, usually from 46.2 µM), for inactives: at the highest dose activity change, negative = growth inhibition, actives largely listed as inhibitors; 420,000 compounds, 15% hits; note: nearly all actives have a fitted effect of over 55% in size
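No-CPT arm: Tdp1-/-;hTDP1 DT40 cells (400/well) plus compounds, incubated ≥48 hr at 37 °C. Readout CellTiter-Glo luminescence.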
KB-3-1 tox: KB-3-1 parental cell cytotoxicity. KB-3-1 viability, CellTiter-Glo ATP luminescence, 72 h. Potency, µM (doses to about 46.1 µM), usual class: cytotoxic. 400,000 compounds, 1.4% hits; note: nearly all actives have a fitted effect of over 60% in size
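KB-3-1 cells, DMEM (no phenol red) + 10% FBS; compound by pin transfer, 72 h, 37 °C. Readout: CellTiter-Glo luminescence after 10 min. Data normalized, curve-fitted.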
HT1080-NT tox: kills 2HG-producing HT-1080-NT fibrosarcoma cells | HT-1080-NT fibrosarcoma viability, CellTiter-Glo ATP luminescence, 48 h | Potency, µM (top dose mostly 46.1 µM), inactives show at the top dose activity, negative = less viability, actives largely listed as cytotoxic | 360,000 compounds, 1.6% hits;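 note: NT is the 2HG producing partner of a matched IDH1 knockdown line; 0% = DMSO-treated cells and -100% = media-only wells without cells; nearly all actives have a fitted effect of over 55% in size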
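750 cells/well, RPMI + 5% FBS; 2 h settle, compound pin-transfer, 48 h at 37 degrees C. CellTiter-Glo 10 min RT, luminescence. Normalized to DMSO and media-only wells.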
KB-V1 MDR tox: kills drug-selected multidrug resistant KB-V1 cells; Potency, µM (highest dose often 46.1 µM), hits mostly cytotoxic; KB-V1 MDR cells viability, CellTiter-Glo, 72 h; 400,000 compounds, 3.4% hits; note: nearly all actives have a fitted effect of over 60% in size
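Compound-treated KB-V1 multidrug-resistant cells, 72 h, 37 degrees C; viability by CellTiter-Glo. Fitted qHTS curves give the values.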
TDP1 cell CPT: DT40-hTDP1 cell growth loss with CPT; chicken DT40 Tdp1-/-;hTDP1 cells + 20 nM CPT, ATP luminescence, 48 h; Potency, µM (series often up to 46.2 µM), for the others: at the highest dose activity change, negative = growth inhibition, hits mostly inhibitors; 420,000 compounds, 12% hits; AID 686979; note: nearly all actives have a fitted effect of over 55% in size
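Chicken DT40 Tdp1-/- cells complemented with human TDP1, 400 cells/well, exposed to compounds plus 20 nM camptothecin for at least 48 h at 37 C; viability read as ATP content by CellTiter-Glo luminescence.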
* hit, by the source's call; i = inactive; ? = inconclusive; nt = no result shown; [ ] = dose if it differs, or a comment. An excerpt weighted towards active compounds, which were near 19% of everything screened. Calls come from the whole dose curve; as a rule, active = well fitted curve in the direction sought with a large enough effect; inconclusive = small, poorly fitted or top-dose-only effect, or another doubt; inactive = no such curve, though single readings can be large; an effect the other way counts as inactive or inconclusive. Unless noted, % is set by controls: 0 for no effect and ±100 for the full control effect; potency is the fitted concentration of half-maximal effect.

SMILES | HT1080 IDH1KD tx | TDP1 cell noCPT | KB-3-1 tox | HT1080-NT tox | KB-V1 MDR tox | TDP1 cell CPT
Cc1ccc(-n2cc(CNCCc3ncc(C)[nH]3)c(-c3ccc(F)cc3)n2)cc1 | 21µM* | ? | ? | 16µM* | ? | 16µM*
O=c1cccc(-c2ccc3ccccc3c2)o1 | -4% | ? | i | 0% | i | -3%
c1csc(-c2csc3nc(CN4CCOCC4)nc(NCc4ccc5c(c4)OCO5)c23)c1 | -28% | ? | i | ? | ? | 23µM*
CC(=O)c1ccc(OCc2cc(C(=O)N3CCC[C@H]3CO)no2)cc1 | 5% | 0% | i | 6% | i | -24%
Cc1ccc(/C=C2/SC(=O)N(CC(=O)N3CCOCC3)C2=O)s1 | 9% | ? | i | 5% | 21µM* | -12%
Cc1ccc(C(=O)O)cc1-n1c(=O)n(Cc2ccccc2)c(=O)c2[nH]cnc21 | 18% | -5% | i | 20% | i | 0%
CN(C)C1=NCCN1CCC1CCCCC1 | 1% | ? | i | 11% | i | 12µM*
Clc1ccc(-c2csc(NNC3=NCCCCC3)n2)cc1 | -5% | 16µM* | ? | -2% | i | ?
Nc1nonc1N/N=C/c1c(O)ccc2ccccc12 | ? | -54% | ? | -17% | ? | 32%
CC1(C(=O)NS(=O)(=O)C2CC2)CCN(C(=O)c2ccc(F)c(Cl)c2)C1 (configuration not stated) | 24% | 2% | i | 17% | i | -10%
CCc1nc2c(OCc3cccc(OC)c3)cccn2c1N(C)C(=O)c1ccc(OC)cc1 | -1% | 16µM* | i | 5% | i | ?
CCCN1C2=NCCCN2c2ccccc21 | 3% | -6% | i | 13% | i | 2%
O=C(Nc1cccc(S(=O)(=O)N2CCCC2)c1)c1cccnc1 | 5% | 0% | i | 0% | i | -18%
CCCN1C(=O)S/C(=C/c2ccc(N3CCOCC3)o2)C1=O | -22% | 16µM* | i | 5% | ? | 26µM*
C#CCOn1c(-n2nc(C)cc2C)nc2ccccc2c1=O | -7% | ? | i | 1% | ? | -7%
CSc1nc2sc3c(c2c(=O)n1Cc1ccccc1)CCC(C(C)(C)C)C3 (configuration not stated) | nt | ? | i | nt | ? | -15%
CCOC(=O)C1CCN(C(=O)c2ccc3c(c2)sc2nc(-c4ccc(C)cc4)cn23)CC1 | nt | ? | i | nt | i | -27%
COc1cccc(CNC(=O)NCc2noc3ccc(C)cc23)c1 | nt | ? | i | nt | i | ?
Cc1ccc(F)cc1C(=O)N1CCCC(C)(C(=O)NS(=O)(=O)C2CC2)C1 (configuration not stated) | 19% | 2.6µM* | i | 24% | i | ?
Cc1cc(NC(=O)c2ccc(F)cc2)n(C)n1 | -3% | -14% | i | -2% | i | 9%
CCN(CC)C(=O)c1sc2c(c1C)c(=O)n(-c1ccc(C)c(C)c1)c(=O)n2CC(=O)Nc1ccc(F)cc1 | nt | ? | i | nt | ? | -27%
Cn1cc([N+](=O)[O-])c(C(=O)Nc2ccn(Cc3c(F)c(F)cc(F)c3F)n2)n1 | 6.3µM* | -1% | i | 7.1µM* | ? | -15%
